The text below walks through data of PubChem BioAssay (NCI).

Compounds without any hit were thinned out: in the full panel of roughly 83,000, 20% have a hit.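 Assay: single dose, 48 h. Readout: percent growth (0 = no net growth; negative = cell death). Active: <10.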 Values without a mark were called inactive. The source made the active and inactive calls.

Holding throughout (test): NCI-60 one-dose screen, 48 h (100 = growth as untreated, 0 = no growth, -100 = all killed)
One assay has as its system SN12C renal. As to conditions: 10 µM unless noted.
The next assay concerns UO-31 renal. Conditions: 10 µM unless noted.
A further assay has as its system TK-10 renal. Conditions: 10 µM unless noted.
Another assay concerns ACHN renal. Conditions: 10 µM unless noted.
In another assay the test system is CAKI-1 renal. Conditions: 10 µM unless noted.
For the next assay, the system named is A498 renal. Conditions: 10 µM unless noted.
In the next assay the test system is CCRF-CEM leukemia. As to conditions: 10 µM unless noted.
The test system of a further assay is MOLT-4 leukemia. Conditions: 10 µM unless noted.
In another assay the test system is SR leukemia. As to conditions: 10 µM unless noted.
The subject of a further assay is RPMI-8226 leukemia. As to conditions: 10 µM unless noted.
In another assay the test system is OVCAR-8 ovarian. Conditions: 10 µM unless noted.
In another assay the test system is OVCAR-5 ovarian. Conditions: 10 µM unless noted.
The next assay concerns OVCAR-4 ovarian. As to conditions: 10 µM unless noted.
A further assay concerns IGROV1 ovarian. As to conditions: 10 µM unless noted.
Another assay has as its system OVCAR-3 ovarian. Conditions: 10 µM unless noted.
A further assay concerns HS 578T breast. Conditions: 10 µM.
The next assay deals with NCI/ADR-RES ovarian. As to conditions: 10 µM unless noted.
The next assay has as its system SK-OV-3 ovarian. Conditions: 10 µM unless noted.

For `COc1ccc(/C=C2\N=C(c3cccnc3)N(c3ccccc3)NC2=O)cc1`, the growth in the assay on SN12C renal is 105%; in the assay with UO-31 renal, 82.2%; in the assay with TK-10 renal, 101%; in the assay with ACHN renal, 115%; in the assay on CAKI-1 renal, 97.6%; in the assay on A498 renal it was 71.8%. For the same molecule, the growth is -21.1% (active) in the assay on CCRF-CEM leukemia; 85.6% in the assay with MOLT-4 leukemia; 92.7% in the assay on SR leukemia; 68.5% with RPMI-8226 leukemia; 95.9% in the assay with OVCAR-8 ovarian; 103% in the assay with OVCAR-5 ovarian. Further, the growth with OVCAR-4 ovarian is 99.7%; with IGROV1 ovarian it was 115%; with OVCAR-3 ovarian, 95.9%; with HS 578T breast it was 92%; in the assay on NCI/ADR-RES ovarian, 100%.

Take `Nc1nonc1-c1nc2ccccc2n1Cc1ccc(F)cc1`: the growth in the assay on SN12C renal was 62.4%; in the assay with UO-31 renal it was 42.9%; in the assay with TK-10 renal, 55.9%; in the assay on ACHN renal, 68.1%; in the assay with CAKI-1 renal it was 35.9%; in the assay on A498 renal it was 42.1%. Moreover, the growth was 54.2% in the assay with CCRF-CEM leukemia; 30% with MOLT-4 leukemia; 22.3% with SR leukemia; 64.4% in the assay on RPMI-8226 leukemia; 76.7% with OVCAR-8 ovarian; 80.4% in the assay with OVCAR-5 ovarian. The growth with OVCAR-4 ovarian is 66.9%; in the assay on IGROV1 ovarian it was 48.7%; in the assay on OVCAR-3 ovarian it was 48.5%; in the assay on HS 578T breast, 53.6%; in the assay on NCI/ADR-RES ovarian, 36.8%.

In the case of `Nc1nc(N)c2c(n1)NC(c1sc(Cl)nc1Cl)CC(c1ccccc1)=N2` (stereo not given), the growth is 48.7% in the assay with SN12C renal; 46.6% with UO-31 renal; 70.8% with TK-10 renal; 61.5% in the assay on ACHN renal; 19.7% in the assay on A498 renal; 38.9% with CCRF-CEM leukemia. Further, the growth is 26% with MOLT-4 leukemia; 19.9% in the assay on SR leukemia; 45.3% with RPMI-8226 leukemia; 60.7% in the assay with OVCAR-8 ovarian; 76.7% in the assay on OVCAR-5 ovarian; 94% with OVCAR-4 ovarian. Also, the growth was 74% in the assay with SK-OV-3 ovarian, 50.5% in the assay with IGROV1 ovarian, 40.4% in the assay on OVCAR-3 ovarian and 48.1% in the assay with HS 578T breast.

Take `COc1ccccc1NC(=O)OCC12COCN1COC2`: the growth with SN12C renal is 100%; in the assay on UO-31 renal, 94.9%; with TK-10 renal, 108%; with ACHN renal, 102%; in the assay with CAKI-1 renal it was 100%; with A498 renal, 80.5%. Besides, the growth was 102% in the assay on CCRF-CEM leukemia; 95.9% in the assay on MOLT-4 leukemia; 93.8% with SR leukemia; 99.8% in the assay on RPMI-8226 leukemia; 96% in the assay with OVCAR-8 ovarian; 105% in the assay on OVCAR-4 ovarian. Also, the growth in the assay on SK-OV-3 ovarian is 105%; in the assay on IGROV1 ovarian it was 109%; in the assay with OVCAR-3 ovarian it was 116%; with HS 578T breast it was 110%; with NCI/ADR-RES ovarian, 107%.

On to `CC(C)NC(=O)OCC#CCOC(=O)NC(C)C`, for which the growth in the assay on SN12C renal was 102%; with UO-31 renal, 79.8%; in the assay on TK-10 renal, 99.3%; in the assay with ACHN renal, 108%; in the assay on CAKI-1 renal, 91.7%; in the assay with A498 renal, 104%. Moreover, the growth in the assay on CCRF-CEM leukemia is 103%; in the assay on MOLT-4 leukemia, 101%; with SR leukemia, 102%; with RPMI-8226 leukemia it was 103%; in the assay with OVCAR-8 ovarian it was 115%; with OVCAR-4 ovarian, 121%. Moreover, the growth with SK-OV-3 ovarian is 94.8%; with IGROV1 ovarian it was 90.6%; in the assay with OVCAR-3 ovarian, 108%; in the assay on HS 578T breast it was 115%; in the assay on NCI/ADR-RES ovarian, 109%.

For `COc1ccc(/C=C2\CCCC3=C2N=C2SC(C)=NN2C3c2ccc(OC)c(OC)c2)cc1OC` (stereo not given), the growth is 26.6% in the assay on SN12C renal; 36.1% in the assay with UO-31 renal; 25.6% in the assay with TK-10 renal; 20.7% in the assay with ACHN renal; 26.1% in the assay with CAKI-1 renal; 52.2% in the assay on A498 renal. The growth is 3.82% (active) in the assay with CCRF-CEM leukemia; 27.7% in the assay on MOLT-4 leukemia; 14.3% in the assay on SR leukemia; -24.9% (active) in the assay with RPMI-8226 leukemia; -4.14% (active) in the assay with OVCAR-8 ovarian; 26.5% in the assay on OVCAR-5 ovarian. Also, the growth with OVCAR-4 ovarian was 41.4%; in the assay with SK-OV-3 ovarian it was 62.8%; with IGROV1 ovarian it was 30.4%; in the assay with OVCAR-3 ovarian it was 23.8%; with HS 578T breast, 86.2%; in the assay with NCI/ADR-RES ovarian it was 17.7%.

Consider `NS(=O)(=O)c1ccc(N2N=C(c3ccc(Br)cc3)CC2c2cn(-c3ccccc3)nc2-c2ccc(Cl)cc2)cc1` (stereo not given), for which the growth in the assay on SN12C renal is 78.6%; in the assay with UO-31 renal, 58.3%; in the assay on TK-10 renal, 112%; in the assay on ACHN renal it was 86.5%; with CAKI-1 renal, 89%; with A498 renal, 113%. The growth in the assay on CCRF-CEM leukemia is 70.8%; in the assay with MOLT-4 leukemia, 74.8%; in the assay with SR leukemia, 72%; in the assay with RPMI-8226 leukemia, 74%; with OVCAR-8 ovarian it was 90.6%; in the assay with OVCAR-5 ovarian, 102%. Further, the growth in the assay with OVCAR-4 ovarian was 93.7%; with SK-OV-3 ovarian, 94.7%; in the assay with IGROV1 ovarian, 93.8%; in the assay on OVCAR-3 ovarian it was 95.1%; with HS 578T breast it was 100%; in the assay with NCI/ADR-RES ovarian, 86.6%.

`C=CCn1c(C)nc2cc(Nc3nc(N4CCCC4)nc4nc[nH]c34)ccc21`: the growth in the assay with SN12C renal is 36.8%; in the assay with UO-31 renal, 61.2%; with TK-10 renal, 11.8%; with ACHN renal it was 17.8%; in the assay with CAKI-1 renal, 89%; in the assay with A498 renal, 1.35% (active). Also, the growth in the assay on CCRF-CEM leukemia was 83.9%; in the assay on MOLT-4 leukemia, 89%; with SR leukemia, -9.28% (active); in the assay with RPMI-8226 leukemia it was 29.9%; in the assay with OVCAR-8 ovarian, 74.7%; in the assay on OVCAR-5 ovarian, 30.6%. For the same molecule, the growth is -30.4% (active) in the assay on OVCAR-4 ovarian; 59% in the assay with SK-OV-3 ovarian; 55.8% in the assay on IGROV1 ovarian; -11.3% (active) in the assay on OVCAR-3 ovarian; -0.0485% (active) in the assay on HS 578T breast; 94.7% in the assay with NCI/ADR-RES ovarian.

For the molecule `Cc1ccc(C2CC(c3cccs3)=NN2c2ccc(S(N)(=O)=O)cc2)s1` (stereo not given), the growth is 98.3% in the assay with SN12C renal; 75.8% in the assay on UO-31 renal; 94.8% in the assay with TK-10 renal; 91.9% in the assay with ACHN renal; 89.9% in the assay with A498 renal; 80.6% in the assay on CCRF-CEM leukemia. The growth with MOLT-4 leukemia is 89.2%; in the assay on SR leukemia it was 82.2%; in the assay with RPMI-8226 leukemia, 65.3%; in the assay with OVCAR-8 ovarian, 83.2%; in the assay on OVCAR-5 ovarian, 101%; in the assay on OVCAR-4 ovarian it was 110%. For the same molecule, the growth in the assay with SK-OV-3 ovarian is 101%; with OVCAR-3 ovarian it was 94%; with HS 578T breast it was 97.2%; in the assay on NCI/ADR-RES ovarian, 84.6%.

Regarding `COc1cc(C2CC(c3ccc(Cl)cc3)=NN2C=O)ccc1OS(=O)(=O)c1ccc(C)cc1` (stereo not given), the growth was 97.1% in the assay on SN12C renal; 85.2% in the assay with UO-31 renal; 110% in the assay on TK-10 renal; 90.9% with ACHN renal; 74.1% with A498 renal; 76.3% in the assay with CCRF-CEM leukemia. Besides, the growth in the assay on MOLT-4 leukemia is 91.5%; in the assay with SR leukemia it was 99.8%; in the assay on RPMI-8226 leukemia, 82.4%; with OVCAR-8 ovarian it was 90.3%; in the assay on OVCAR-5 ovarian it was 87.2%; in the assay with OVCAR-4 ovarian it was 112%. Moreover, the growth is 96.3% with SK-OV-3 ovarian, 94.4% in the assay on IGROV1 ovarian, 102% in the assay on OVCAR-3 ovarian and 86.8% in the assay with HS 578T breast.
